Shown are actives, neighbours in structure and some others; about 2.2% of the full set was active somewhere.
EWS-Fli inh = blocks EWS/Fli oncoprotein-driven transcription. A673 NR0B1-luciferase reporter, viability-normalised. inhibition, % at 12.6 µM. 0.67% of 350,000 active;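 active = mean inhibition of at least 50% after viability correction, with every replicate also passing that limit; inconclusive = mean reaches 50% but only one of two replicates passes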;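 also: firefly luciferase signal divided by Alamar Blue viability fluorescence both relative to DMSO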
EBV LMP1 NFkB = inhibitors of Epstein-Barr LMP1-induced NF-kappaB reporter | LMP1-induced NF-kappaB luciferase reporter cells, luminescence | 0.69% of 350,000 active | inhibition, % at 12.5 µM; in the data active = inhibition above about 41%; inconclusive = no clear call, values can overlap the other calls
Shn3 inh set2 = Schnurri-3 reporter inhibition in Clone20 osteoblasts | Clone20 osteoblast Shn3 3'UTR firefly luciferase, 24 h | 0.52% of 360,000 active | inhibition, % at 12.5 µM;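 active = mean inhibition of at least 75% with every replicate also reaching 75%; inconclusive = mean inhibition at least 75% but some replicate below; inactive = mean inhibition below 75%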
LGR2 antag = blocks bursicon-induced cAMP signaling via Drosophila LGR2; 0.35% of 380,000 active; inhibition, % at 9.99 µM; HEK293 LGR2, CRE-luciferase, bursicon-stimulated, 4 h;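 active = drop in luminescence signal, shown as inhibition above about 50% in the replicate tests, limit read from the data, passing the limit was not always enough; inconclusive = probably only some replicates passing the limit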;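 also: agonist challenge used bursicon conditioned medium at about half maximal strength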
PAX8 inh HTS = inhibitors of PAX8 transcriptional activity in RMG-I cells. RMG-I TPO-luciferase reporter, SteadyGlo, 24 h. inhibition, % at 12.6 µM. 1.2% of 360,000 active. AID 652154;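 active = mean replicate inhibition at least 60% with every replicate also reaching 60%; inconclusive = only one of the two criteria is met; inactive = mean below 60% and not all replicates reaching 60%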;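 also: luciferase light reporting Pax8 driven TPO promoter activity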
TRPM1 prom inh = reduces MITF-dependent TRPM1 promoter luciferase signal | inhibition, % at 12.5 µM | 0.83% of 330,000 active | AID 488899 | SK-MEL-5 TRPM1 promoter luciferase, 24 h;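 active = mean inhibition across replicates of 60% or more, whatever share of single replicates reaches that level; inconclusive = some that reach 60%, reason not given; inactive = mean inhibition across replicates below 60%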
A number is an active result; - = inactive; ? = inconclusive; . = no result given; ! = not active in a repeat.

SMILES	EWS-Fli inh	EBV LMP1 NFkB	Shn3 inh set2	LGR2 antag	PAX8 inh HTS	TRPM1 prom inh
COc1ccc(S(=O)(=O)Nc2ccc3c(c2)C(=O)N([C@@H](C)CO)C[C@@H](C)[C@@H](CN(C)S(=O)(=O)c2ccc(F)cc2)OCCCC[C@H](C)O3)cc1	-	.	.	-	-	.
C/C(=N\NC(=O)CCC(=O)O)c1c(-c2ccccc2)c2cc(Br)ccc2[nH]c1=O	-	-	-	-	-	-
C[C@@H]1CCCCO[C@H](CN(C)C(=O)c2ccncc2)[C@H](C)CN([C@@H](C)CO)C(=O)c2cc(NS(=O)(=O)c3ccc(Cl)cc3)ccc2O1	-	.	.	-	-	.
Oc1c(N=Nc2ccccn2)ccc2ccccc12	.	48	-	.	-	-
COc1cccc(-c2ccc3c(c2)[C@H]2[C@H](CCN2C(=O)NC2CCCCC2)[C@H](CO)N3C)c1	-	.	.	-	66	.
Cc1noc(C)c1S(=O)(=O)Nc1ccc2c(c1)C(=O)N([C@@H](C)CO)C[C@H](C)[C@@H](CN(C)C(=O)Nc1ccc(C(F)(F)F)cc1)OCCCC[C@@H](C)O2	-	.	.	-	65	.
COc1ccc(C2c3ccc4ccccc4c3Oc3ncn(CCN4CCOCC4)c(=N)c32)cc1OC (stereo unspecified)	-	-	-	.	-	-
CC1(C(=O)NCc2ccco2)Cc2c(-c3ccc(C(N)=O)cc3)ccnc2O1 (stereo unspecified)	-	.	-	-	-	.
COc1ccc(CN2C[C@H](C)[C@@H](OC)CN(C)C(=O)c3ccc(NC(=O)c4nc5ccccc5s4)cc3OC[C@@H]2C)cc1	-	.	.	-	74	.
CC1(C)CC(=O)C2=C(C1)N1C(=C(C#N)C2c2ccccc2Cl)N=C(N)c2ccccc21 (stereo unspecified)	-	-	-	-	-	-
O=C(Nc1ccc(N2CCCCC2)cc1)c1ccccn1	.	75	-	.	.	82
O=C(/C=C/c1ccc(Cl)cc1Cl)N(Cc1ccccc1)C1CCS(=O)(=O)C1 (stereo unspecified)	.	-	-	-	-	-
COc1cccc(-c2nnc3sc(C4CCCCC4)nn23)c1	.	45	-	.	.	-
CCCNC(=O)NC[C@@H]1[C@H](c2ccc(C3=CCCC3)cc2)[C@H](CO)N1C(C)=O	-	.	.	-	-	.
C[C@@H]1CCCCO[C@H](CN(C)Cc2ccc3c(c2)OCO3)[C@H](C)CN([C@H](C)CO)C(=O)c2cc(NC(=O)Nc3ccc(F)cc3)ccc2O1	-	.	.	-	66	.
C[C@@H]1CN([C@@H](C)CO)C(=O)c2cccc(NC(=O)C3CC3)c2O[C@H]1CN(C)Cc1ccc(Cl)c(Cl)c1	-	.	.	-	.	.
O=C(O)CSCC(=O)Nc1ccc(C2CCCCC2)cc1	.	57.9	-	-	.	74.0
COc1ccc(C(NC(=O)C2CCN(Cc3ccc(Oc4ccccc4)cc3)CC2)c2ccccc2C)cn1 (stereo unspecified)	-	.	-	-	63.0	.
Cc1ccc(NC(=O)CO/N=C(\N)c2ccccc2)cc1C	-	-	88.7	-	-	-
O=[N+]([O-])c1ccc(Cl)c(S(=O)(=O)NCC2CCCO2)c1 (stereo unspecified)	.	48	-	-	-	-
C[C@@H]1CCCCO[C@@H](CN(C)S(=O)(=O)c2ccccc2)[C@@H](C)CN([C@H](C)CO)C(=O)c2cc(NC(=O)Nc3ccc(C(F)(F)F)cc3)ccc2O1	-	.	.	-	-	.
COc1ccccc1C(CCNCc1ccccc1)c1ccc(OC(C)C)cc1 (stereo unspecified)	-	-	-	-	-	-
O=C(O)CCC(=O)Nc1nnc(C(F)(F)F)s1	.	-	-	.	.	-
CN(CCO)c1cc(Sc2nc3ccccc3s2)c2nonc2c1[N+](=O)[O-]	53.5	-	87.2	-	.	91.5
Cc1ccc(S(=O)(=O)N[C@@H]2C=C[C@@H](CC(=O)NCCc3ccncc3)O[C@@H]2CO)cc1	-	.	.	-	-	.
SMILES	EWS-Fli inh	EBV LMP1 NFkB	Shn3 inh set2	LGR2 antag	PAX8 inh HTS	TRPM1 prom inh
Cc1c(C)c2ccc(OCC(=O)Nc3ccccn3)c(C)c2oc1=O	.	-	93.9	100.1	-	86.5
COC(=O)C[C@@H]1C[C@@H]2c3cc(NC(=O)Nc4ccc(OC)cc4)ccc3O[C@@H]2[C@@H](CO)O1	.	.	.	-	-	.
CCCN(CC1CC1)c1nc(N)c(C#N)c(CC#N)c1C#N	.	-	-	.	.	-
Cc1ccc(NC(=O)c2cc(C)n(-c3cccc(C)c3)c2C)cc1	-	-	-	-	-	-
COC(=O)C[C@@H]1CC[C@H]2[C@H](COc3ccc(NS(C)(=O)=O)cc3C(=O)N2C)O1	-	.	.	-	-	.
C[C@@H]1CCCCO[C@@H](CN(C)Cc2ccc(C(F)(F)F)cc2)[C@@H](C)CN([C@@H](C)CO)C(=O)c2cc(NS(=O)(=O)c3ccccc3)ccc2O1	-	.	.	-	94.5	.
O=C1c2cccc3c([N+](=O)[O-])ccc(c23)C(=O)N1c1nccs1	.	48.6	-	.	.	?
CCn1c(C)cc(C(=O)COC(=O)c2ccccc2[N+](=O)[O-])c1C	.	87	94	.	.	97
CCc1nnc(NC(=O)c2nc(S(=O)(=O)Cc3cccc(C)c3)ncc2Cl)s1	.	65.8	96.8	-	-	75.7
C[C@H](CO)N1C[C@H](C)[C@@H](CN(C)S(=O)(=O)c2ccc(Cl)cc2)OCCCC[C@H](C)Oc2ccc(NC(=O)Nc3ccc(C(F)(F)F)cc3)cc2C1=O	-	.	.	-	-	.
Cc1onc(-c2c(Cl)cccc2Cl)c1C(=O)N[C@@H]1C(=O)N2[C@@H]1SC(C)(C)[C@@H]2C(=O)O	-	75!	91!	-	-	-
NS(=O)(=O)c1ccc(NC(=O)c2cc(Cl)sc2Cl)cc1	-	-	-	-	63	-
Cc1ccccc1S(=O)(=O)N1CC(=O)N2[C@H](CO)[C@@H](c3ccc(C#CC4CC4)cc3)[C@H]2C1	-	.	.	-	-	.
O=C(c1cc(-c2ccccc2Cl)nc2ccc(Br)cc12)N1CCN(c2ccccn2)CC1	.	-	-	67.6	-	-
Cc1ccc(S(=O)(=O)Nc2cccc3c2O[C@@H](CN(C)CC2CCCCC2)[C@H](C)CN([C@H](C)CO)C3=O)cc1	-	.	.	-	-	.
CCCNC(=O)N1[C@@H]2CN(C(=O)NC(C)C)c3ccccc3[C@@H]2[C@@H]1CO	-	.	.	-	-	.
Cc1cc(C(=O)COC(=O)c2ccc[nH]c2=O)c(C)n1-c1ccccc1F	-	-	-	-	-	-
C[C@@H]1CN([C@H](C)CO)C(=O)c2cc(NC(=O)Nc3ccc(C(F)(F)F)cc3)ccc2O[C@@H](C)CCCCO[C@@H]1CN(C)S(=O)(=O)c1ccccc1	-	.	.	-	-	.
CC(=C\c1ccccc1)/C=C1/SC(=S)N(CCCC(=O)O)C1=O	-	-	-	-	-	-
Cc1ccc(NC(=O)COC(=O)c2ccc(OC(F)F)cc2)cc1S(=O)(=O)N1CCCCC1	-	-	-	-	-	-
CCCNC(=O)COc1ccc(C=O)cc1	-	.	.	.	-	.
Cc1cccc(CSc2cccc3cccnc23)c1	.	-	96.4	.	.	-
O=C(Cc1ccccc1)N1CC[C@H]2[C@H](CO)Nc3ccc(C4=CCCCC4)cc3[C@H]21	-	.	.	-	82	.

Bioassay records (PubChem BioAssay)
